# Key:
# Experiment in all cases: DAPPL (digital affinity profiling via proximity ligation, sequencing); 10 mM Tris-HCl pH 7.5, 50 mM NaCl, 1 mM DTT, 4% glycerol, room temperature, 30 min; GST-TFs on glutathione beads, 16-mer random dsDNA library, 0.1% formaldehyde crosslink after washing; high values mean tight binding
# [1] = target: T1, FLI1 (Homo sapiens, UniProt Q01543 1-452); conditions: protein: recombinant; tags: N-terminal GST; dsDNA, one strand shown
# T1 sequence: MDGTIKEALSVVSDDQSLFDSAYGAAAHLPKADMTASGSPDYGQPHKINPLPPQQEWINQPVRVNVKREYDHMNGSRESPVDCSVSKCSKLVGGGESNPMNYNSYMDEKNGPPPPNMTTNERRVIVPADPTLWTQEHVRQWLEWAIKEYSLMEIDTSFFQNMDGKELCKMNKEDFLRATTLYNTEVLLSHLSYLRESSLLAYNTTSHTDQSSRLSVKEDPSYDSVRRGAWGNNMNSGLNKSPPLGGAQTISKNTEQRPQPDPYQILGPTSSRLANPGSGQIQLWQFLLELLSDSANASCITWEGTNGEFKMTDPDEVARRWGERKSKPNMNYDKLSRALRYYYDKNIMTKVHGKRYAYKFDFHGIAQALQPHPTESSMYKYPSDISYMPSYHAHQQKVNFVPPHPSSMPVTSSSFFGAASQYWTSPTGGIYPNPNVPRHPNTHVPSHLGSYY
# Method in brief: (§1)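 GST fusions of human transcription factors were expressed in yeast and captured with glutathione beads. Once given DNA barcodes and pooled alongside a tag-only sample, they were incubated for 30 min at room temperature with 200 nmole of a random double-stranded 16-mer DNA library in Tris/NaCl/DTT/glycerol buffer, then washed, crosslinked (0.1% formaldehyde), proximity-ligated, PCR-amplified and sequenced on an Illumina NextSeq500. The binding signal of each hexamer is its read frequency for a factor divided by its frequency for the tag-only sample.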
# [2] = target: T2, ELK1 (Homo sapiens, UniProt P19419 1-428); conditions: protein: recombinant; tags: N-terminal GST; dsDNA, one strand shown
# T2 sequence: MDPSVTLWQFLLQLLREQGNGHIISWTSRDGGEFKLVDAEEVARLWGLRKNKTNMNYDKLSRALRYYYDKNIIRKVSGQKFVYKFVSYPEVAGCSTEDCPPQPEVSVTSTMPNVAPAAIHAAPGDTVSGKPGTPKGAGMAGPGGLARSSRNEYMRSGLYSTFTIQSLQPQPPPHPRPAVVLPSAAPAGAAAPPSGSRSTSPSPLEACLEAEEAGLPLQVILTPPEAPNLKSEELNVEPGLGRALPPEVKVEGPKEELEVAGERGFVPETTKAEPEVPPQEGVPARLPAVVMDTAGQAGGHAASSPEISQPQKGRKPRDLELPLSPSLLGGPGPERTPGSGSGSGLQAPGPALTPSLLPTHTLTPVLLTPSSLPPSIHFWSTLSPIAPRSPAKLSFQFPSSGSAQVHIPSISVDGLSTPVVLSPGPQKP
# Method in brief: as §1
# [3] = target: T3, GABPA (Homo sapiens, UniProt Q06546 1-454); conditions: protein: recombinant; tags: N-terminal GST; dsDNA, one strand shown
# T3 sequence: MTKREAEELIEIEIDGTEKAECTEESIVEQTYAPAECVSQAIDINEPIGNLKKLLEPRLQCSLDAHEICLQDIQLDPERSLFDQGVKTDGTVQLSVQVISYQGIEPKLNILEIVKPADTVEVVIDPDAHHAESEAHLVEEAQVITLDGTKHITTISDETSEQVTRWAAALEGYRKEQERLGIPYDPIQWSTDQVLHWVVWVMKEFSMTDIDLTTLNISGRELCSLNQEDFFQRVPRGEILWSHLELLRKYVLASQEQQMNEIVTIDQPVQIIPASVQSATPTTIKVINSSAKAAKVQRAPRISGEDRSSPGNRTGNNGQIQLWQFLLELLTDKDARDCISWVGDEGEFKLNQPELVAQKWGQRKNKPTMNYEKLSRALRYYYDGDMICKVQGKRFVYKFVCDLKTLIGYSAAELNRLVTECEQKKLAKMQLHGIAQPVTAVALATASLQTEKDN
# Method in brief: as §1
# [4] = target: T4, ERG (Homo sapiens, UniProt P11308 1-479); conditions: protein: recombinant; tags: N-terminal GST; dsDNA, one strand shown
# T4 sequence: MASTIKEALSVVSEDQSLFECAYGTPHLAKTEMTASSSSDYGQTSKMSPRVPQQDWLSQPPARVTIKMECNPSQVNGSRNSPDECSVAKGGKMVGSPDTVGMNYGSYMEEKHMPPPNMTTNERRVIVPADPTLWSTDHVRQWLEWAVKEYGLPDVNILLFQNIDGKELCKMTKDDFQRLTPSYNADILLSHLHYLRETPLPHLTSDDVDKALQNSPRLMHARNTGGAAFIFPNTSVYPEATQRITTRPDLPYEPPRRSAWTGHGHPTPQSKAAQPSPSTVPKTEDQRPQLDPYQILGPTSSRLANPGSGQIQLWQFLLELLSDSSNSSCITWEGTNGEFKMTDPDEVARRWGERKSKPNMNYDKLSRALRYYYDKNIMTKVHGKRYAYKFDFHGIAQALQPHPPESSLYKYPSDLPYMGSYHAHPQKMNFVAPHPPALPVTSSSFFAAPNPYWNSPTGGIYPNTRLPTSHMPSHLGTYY
# Method in brief: as §1
# [5] = target: ELF1 (Homo sapiens, UniProt P32519 1-619); conditions: protein: recombinant; tags: N-terminal GST; dsDNA, one strand shown
# Method in brief: as §1
# [6] = target: T5, EHF (Homo sapiens, UniProt Q9NZC4 1-300); conditions: protein: recombinant; tags: N-terminal GST; dsDNA, one strand shown
# T5 sequence: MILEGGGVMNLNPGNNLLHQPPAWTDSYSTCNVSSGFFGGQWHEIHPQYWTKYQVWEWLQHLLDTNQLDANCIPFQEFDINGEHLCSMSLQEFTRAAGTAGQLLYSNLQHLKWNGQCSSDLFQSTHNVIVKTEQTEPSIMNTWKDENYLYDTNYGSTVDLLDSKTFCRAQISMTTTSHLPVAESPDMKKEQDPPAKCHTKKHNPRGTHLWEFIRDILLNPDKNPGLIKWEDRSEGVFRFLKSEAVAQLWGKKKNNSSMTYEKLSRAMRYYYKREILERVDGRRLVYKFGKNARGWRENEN
# Method in brief: as §1
# [7] = target: SPI1 (Homo sapiens, UniProt P17947 1-270); conditions: protein: recombinant; tags: N-terminal GST; dsDNA, one strand shown
# Method in brief: as §1
# [8] = target: SPIB (Homo sapiens, UniProt Q01892 1-262); conditions: protein: recombinant; tags: N-terminal GST; dsDNA, one strand shown
# Method in brief: as §1
# [9] = target: T6, ELK3 (Homo sapiens, UniProt P41970 1-407); conditions: protein: recombinant; tags: N-terminal GST; dsDNA, one strand shown
# T6 sequence: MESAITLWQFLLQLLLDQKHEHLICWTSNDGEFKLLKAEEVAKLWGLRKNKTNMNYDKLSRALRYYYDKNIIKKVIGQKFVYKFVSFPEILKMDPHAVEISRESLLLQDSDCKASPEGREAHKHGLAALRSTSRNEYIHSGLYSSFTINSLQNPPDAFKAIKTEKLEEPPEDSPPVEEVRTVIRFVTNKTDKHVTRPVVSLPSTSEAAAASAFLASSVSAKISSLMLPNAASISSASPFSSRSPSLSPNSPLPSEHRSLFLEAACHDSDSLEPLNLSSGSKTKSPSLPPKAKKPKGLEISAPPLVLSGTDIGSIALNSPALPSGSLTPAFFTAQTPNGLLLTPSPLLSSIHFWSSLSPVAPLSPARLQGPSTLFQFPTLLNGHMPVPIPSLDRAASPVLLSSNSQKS
# Method in brief: as §1
# [10] = target: T7, FEV (Homo sapiens, UniProt Q99581 1-238); conditions: protein: recombinant; tags: N-terminal GST; dsDNA, one strand shown
# T7 sequence: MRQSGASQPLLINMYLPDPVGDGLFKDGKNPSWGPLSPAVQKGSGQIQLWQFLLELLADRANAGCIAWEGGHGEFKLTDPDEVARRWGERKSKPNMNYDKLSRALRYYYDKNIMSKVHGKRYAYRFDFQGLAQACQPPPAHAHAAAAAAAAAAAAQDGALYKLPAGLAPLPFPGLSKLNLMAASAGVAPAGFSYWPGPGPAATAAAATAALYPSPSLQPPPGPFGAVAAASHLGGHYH
# Method in brief: as §1
# [11] = target: ETV5 (Homo sapiens, UniProt P41161 1-510); conditions: protein: recombinant; tags: N-terminal GST; dsDNA, one strand shown
# Method in brief: as §1
# [12] = target: HSF1 (Homo sapiens, UniProt Q00613 1-529); conditions: protein: recombinant; tags: N-terminal GST; chain copies: 3; dsDNA, one strand shown
# Method in brief: as §1
# [13] = target: T8, SPIC (Homo sapiens, UniProt Q8N5J4 1-248); conditions: protein: recombinant; tags: N-terminal GST; dsDNA, one strand shown
# T8 sequence: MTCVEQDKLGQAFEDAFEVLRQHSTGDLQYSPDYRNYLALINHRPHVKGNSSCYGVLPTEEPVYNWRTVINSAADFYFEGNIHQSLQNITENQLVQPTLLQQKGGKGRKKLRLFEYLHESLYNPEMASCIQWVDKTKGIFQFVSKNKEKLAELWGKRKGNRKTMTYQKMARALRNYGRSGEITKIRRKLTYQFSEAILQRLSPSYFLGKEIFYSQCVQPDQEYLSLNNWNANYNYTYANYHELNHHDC
# Method in brief: as §1
# [14] = target: ELF4 (Homo sapiens, UniProt Q99607 1-663); conditions: protein: recombinant; tags: N-terminal GST; dsDNA, one strand shown
# Method in brief: as §1
# [15] = target: T9, ELK4 (Homo sapiens, UniProt P28324-2 1-405); conditions: protein: recombinant; tags: N-terminal GST; dsDNA, one strand shown
# T9 sequence: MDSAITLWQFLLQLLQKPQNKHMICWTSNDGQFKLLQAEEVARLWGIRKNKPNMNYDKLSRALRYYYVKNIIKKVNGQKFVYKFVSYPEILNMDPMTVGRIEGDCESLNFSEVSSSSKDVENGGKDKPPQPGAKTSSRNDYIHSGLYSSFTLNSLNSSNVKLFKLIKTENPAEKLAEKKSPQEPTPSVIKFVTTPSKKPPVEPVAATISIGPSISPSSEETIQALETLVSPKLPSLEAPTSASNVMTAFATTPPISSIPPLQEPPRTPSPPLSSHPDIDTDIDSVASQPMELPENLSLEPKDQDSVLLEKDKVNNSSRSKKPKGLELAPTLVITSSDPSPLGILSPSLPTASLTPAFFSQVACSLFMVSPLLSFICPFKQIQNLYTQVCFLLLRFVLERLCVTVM
# Method in brief: as §1
# [16] = target: T10, ETV2 (Homo sapiens, UniProt O00321 1-342); conditions: protein: recombinant; tags: N-terminal GST; dsDNA, one strand shown
# T10 sequence: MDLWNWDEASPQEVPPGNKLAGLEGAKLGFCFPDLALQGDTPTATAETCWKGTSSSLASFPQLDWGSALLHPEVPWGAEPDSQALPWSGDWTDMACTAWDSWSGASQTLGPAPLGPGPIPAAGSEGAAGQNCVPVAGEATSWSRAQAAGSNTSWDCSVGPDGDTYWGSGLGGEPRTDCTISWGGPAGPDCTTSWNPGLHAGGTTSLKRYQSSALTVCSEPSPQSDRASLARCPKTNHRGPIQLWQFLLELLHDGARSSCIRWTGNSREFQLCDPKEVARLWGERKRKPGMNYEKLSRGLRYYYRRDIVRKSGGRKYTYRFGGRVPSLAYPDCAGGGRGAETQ
# Method in brief: as §1
# [17] = target: T11, ELF3 (Homo sapiens, UniProt P78545 1-371); conditions: protein: recombinant; tags: N-terminal GST; dsDNA, one strand shown
# T11 sequence: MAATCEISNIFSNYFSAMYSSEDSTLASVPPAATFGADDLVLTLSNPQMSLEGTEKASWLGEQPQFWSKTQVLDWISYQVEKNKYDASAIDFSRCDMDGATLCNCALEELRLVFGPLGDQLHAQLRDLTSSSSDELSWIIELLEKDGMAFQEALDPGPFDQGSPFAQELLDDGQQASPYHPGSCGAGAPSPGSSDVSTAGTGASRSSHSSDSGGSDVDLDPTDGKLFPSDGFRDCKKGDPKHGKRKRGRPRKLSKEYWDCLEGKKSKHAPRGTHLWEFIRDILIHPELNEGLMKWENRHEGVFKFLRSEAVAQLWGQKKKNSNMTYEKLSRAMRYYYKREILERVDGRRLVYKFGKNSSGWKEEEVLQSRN
# Method in brief: as §1
# [18] = target: CRX (Homo sapiens, UniProt O43186 1-299); conditions: protein: recombinant; tags: N-terminal GST; dsDNA, one strand shown
# Method in brief: as §1
# [19] = target: ETV1 (Homo sapiens, UniProt P50549 1-477); conditions: protein: recombinant; tags: N-terminal GST; dsDNA, one strand shown
# Method in brief: as §1
# SPIB, sequence (Q01892 whole entry): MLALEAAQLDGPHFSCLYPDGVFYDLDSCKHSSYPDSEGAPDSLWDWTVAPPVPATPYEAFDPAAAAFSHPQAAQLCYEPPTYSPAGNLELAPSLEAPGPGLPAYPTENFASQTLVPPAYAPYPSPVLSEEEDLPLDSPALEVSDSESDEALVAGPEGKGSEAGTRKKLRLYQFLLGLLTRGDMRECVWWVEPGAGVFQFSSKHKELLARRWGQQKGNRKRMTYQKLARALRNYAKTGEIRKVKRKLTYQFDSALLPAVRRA
# HSF1, sequence (Q00613 whole entry): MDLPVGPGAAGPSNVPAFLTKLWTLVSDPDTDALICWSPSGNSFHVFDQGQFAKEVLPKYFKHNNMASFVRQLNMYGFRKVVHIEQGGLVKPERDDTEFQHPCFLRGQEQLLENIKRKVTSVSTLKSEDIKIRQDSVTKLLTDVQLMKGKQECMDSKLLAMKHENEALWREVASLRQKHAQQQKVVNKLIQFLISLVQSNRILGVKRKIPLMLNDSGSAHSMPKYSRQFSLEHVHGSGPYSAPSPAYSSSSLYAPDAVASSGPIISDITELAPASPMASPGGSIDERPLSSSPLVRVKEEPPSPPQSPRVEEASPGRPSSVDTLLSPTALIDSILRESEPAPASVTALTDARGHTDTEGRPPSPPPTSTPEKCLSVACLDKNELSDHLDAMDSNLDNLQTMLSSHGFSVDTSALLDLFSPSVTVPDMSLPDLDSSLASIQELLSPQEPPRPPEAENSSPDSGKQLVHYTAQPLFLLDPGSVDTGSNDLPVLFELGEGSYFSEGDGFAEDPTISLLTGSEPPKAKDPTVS
# ETV1, sequence (P50549 whole entry): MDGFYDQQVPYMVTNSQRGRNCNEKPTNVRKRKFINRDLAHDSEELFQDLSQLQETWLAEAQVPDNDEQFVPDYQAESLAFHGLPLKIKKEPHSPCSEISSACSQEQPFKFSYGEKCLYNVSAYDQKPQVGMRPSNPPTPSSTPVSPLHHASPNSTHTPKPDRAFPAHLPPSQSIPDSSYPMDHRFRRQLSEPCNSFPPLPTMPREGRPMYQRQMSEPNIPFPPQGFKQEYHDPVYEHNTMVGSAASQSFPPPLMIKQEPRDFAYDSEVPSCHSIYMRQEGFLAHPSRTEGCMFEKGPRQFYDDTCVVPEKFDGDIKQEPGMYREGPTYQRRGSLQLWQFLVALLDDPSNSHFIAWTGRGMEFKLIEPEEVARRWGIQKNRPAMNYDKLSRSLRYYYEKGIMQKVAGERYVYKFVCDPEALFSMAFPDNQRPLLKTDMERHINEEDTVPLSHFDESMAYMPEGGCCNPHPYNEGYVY
# ETV5, sequence (P41161 whole entry): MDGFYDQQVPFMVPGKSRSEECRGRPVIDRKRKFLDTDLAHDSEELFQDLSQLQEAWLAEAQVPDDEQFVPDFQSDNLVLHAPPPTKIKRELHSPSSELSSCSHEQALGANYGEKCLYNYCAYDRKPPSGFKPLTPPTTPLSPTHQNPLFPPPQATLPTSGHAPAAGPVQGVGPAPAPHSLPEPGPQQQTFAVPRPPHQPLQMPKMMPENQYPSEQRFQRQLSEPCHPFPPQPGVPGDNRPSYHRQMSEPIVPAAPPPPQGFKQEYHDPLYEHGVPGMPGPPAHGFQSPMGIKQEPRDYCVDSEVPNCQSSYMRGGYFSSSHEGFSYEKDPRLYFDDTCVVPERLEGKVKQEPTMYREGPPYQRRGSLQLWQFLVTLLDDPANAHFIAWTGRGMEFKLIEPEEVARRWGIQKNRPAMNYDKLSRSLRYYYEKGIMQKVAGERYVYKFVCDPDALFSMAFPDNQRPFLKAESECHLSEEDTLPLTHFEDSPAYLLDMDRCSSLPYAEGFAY
# ELF4, sequence (Q99607 whole entry): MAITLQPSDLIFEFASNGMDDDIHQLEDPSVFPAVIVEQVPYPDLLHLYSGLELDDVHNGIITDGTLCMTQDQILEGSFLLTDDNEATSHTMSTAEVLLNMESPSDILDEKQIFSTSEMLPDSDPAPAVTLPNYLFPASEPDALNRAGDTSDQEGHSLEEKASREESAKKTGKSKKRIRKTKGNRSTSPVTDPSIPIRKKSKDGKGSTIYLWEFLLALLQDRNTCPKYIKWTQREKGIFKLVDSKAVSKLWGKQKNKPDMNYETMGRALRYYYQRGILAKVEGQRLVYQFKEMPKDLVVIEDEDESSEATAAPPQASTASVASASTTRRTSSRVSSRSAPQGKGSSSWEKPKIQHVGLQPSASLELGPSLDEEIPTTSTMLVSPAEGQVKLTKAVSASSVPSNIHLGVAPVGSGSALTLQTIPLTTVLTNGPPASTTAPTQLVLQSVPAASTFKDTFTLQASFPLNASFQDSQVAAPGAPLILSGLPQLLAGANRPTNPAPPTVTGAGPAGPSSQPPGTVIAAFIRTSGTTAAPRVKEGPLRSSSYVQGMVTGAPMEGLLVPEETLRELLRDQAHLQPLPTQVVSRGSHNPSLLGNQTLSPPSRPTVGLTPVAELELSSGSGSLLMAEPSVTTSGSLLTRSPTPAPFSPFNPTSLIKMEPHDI
# ELF1, sequence (P32519 whole entry): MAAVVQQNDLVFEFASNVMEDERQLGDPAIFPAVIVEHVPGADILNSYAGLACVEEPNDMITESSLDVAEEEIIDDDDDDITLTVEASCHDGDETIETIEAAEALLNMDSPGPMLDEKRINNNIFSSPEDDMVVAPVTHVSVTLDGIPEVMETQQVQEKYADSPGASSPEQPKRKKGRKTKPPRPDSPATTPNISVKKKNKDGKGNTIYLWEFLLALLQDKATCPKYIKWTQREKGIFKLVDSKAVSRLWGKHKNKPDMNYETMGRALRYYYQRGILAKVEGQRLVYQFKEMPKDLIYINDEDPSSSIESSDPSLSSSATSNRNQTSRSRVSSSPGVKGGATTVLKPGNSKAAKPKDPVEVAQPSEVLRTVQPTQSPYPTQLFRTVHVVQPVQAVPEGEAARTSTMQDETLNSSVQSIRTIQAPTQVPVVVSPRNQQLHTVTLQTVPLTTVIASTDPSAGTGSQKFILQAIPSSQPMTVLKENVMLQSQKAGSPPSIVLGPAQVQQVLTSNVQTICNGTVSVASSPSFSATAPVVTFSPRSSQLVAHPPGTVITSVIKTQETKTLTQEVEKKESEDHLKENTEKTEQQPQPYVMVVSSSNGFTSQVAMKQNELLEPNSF
# CRX, sequence (O43186 whole entry): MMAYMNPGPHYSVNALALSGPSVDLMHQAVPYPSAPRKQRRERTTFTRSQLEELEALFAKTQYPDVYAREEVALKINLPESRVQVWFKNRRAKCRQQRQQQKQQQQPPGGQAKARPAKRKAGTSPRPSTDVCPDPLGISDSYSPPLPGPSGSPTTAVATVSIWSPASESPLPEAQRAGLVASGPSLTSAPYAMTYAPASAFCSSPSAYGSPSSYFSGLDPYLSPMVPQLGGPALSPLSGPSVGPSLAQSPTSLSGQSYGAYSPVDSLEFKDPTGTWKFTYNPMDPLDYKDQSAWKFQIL
sequence,measurement,setting,value
TGGTAT,binding signal,[1],"1.41 fold enrichment (6-mer frequency, TF over GST control)"
same,binding signal,[2],"1.45 fold enrichment (6-mer frequency, TF over GST control)"
same,binding signal,[3],"1.29 fold enrichment (6-mer frequency, TF over GST control)"
same,binding signal,[4],"1.31 fold enrichment (6-mer frequency, TF over GST control)"
same,binding signal,[5],"1.39 fold enrichment (6-mer frequency, TF over GST control)"
same,binding signal,[6],"1.32 fold enrichment (6-mer frequency, TF over GST control)"
same,binding signal,[7],"1.39 fold enrichment (6-mer frequency, TF over GST control)"
same,binding signal,[8],"1.37 fold enrichment (6-mer frequency, TF over GST control)"
same,binding signal,[9],"1.24 fold enrichment (6-mer frequency, TF over GST control)"
same,binding signal,[10],"1.26 fold enrichment (6-mer frequency, TF over GST control)"
same,binding signal,[11],"1.37 fold enrichment (6-mer frequency, TF over GST control)"
same,binding signal,[12],"1.35 fold enrichment (6-mer frequency, TF over GST control)"
same,binding signal,[13],"1.39 fold enrichment (6-mer frequency, TF over GST control)"
same,binding signal,[14],"1.42 fold enrichment (6-mer frequency, TF over GST control)"
same,binding signal,[15],"1.47 fold enrichment (6-mer frequency, TF over GST control)"
same,binding signal,[16],"1.33 fold enrichment (6-mer frequency, TF over GST control)"
same,binding signal,[17],"1.45 fold enrichment (6-mer frequency, TF over GST control)"
same,binding signal,[18],"1.39 fold enrichment (6-mer frequency, TF over GST control)"
same,binding signal,[19],"1.37 fold enrichment (6-mer frequency, TF over GST control)"
